The values that follow come from PubChem BioAssay (NCATS).

Inconclusive results are not listed. Values without a mark were called inactive. Calls of active or inactive are those of the source. Calls follow the shape of the dose curve; as a rule, active = well fitted inhibition curve with a large enough effect; inconclusive = small, poorly fitted or top-dose-only effect; inactive = no such curve, though single readings can be large or run the other way.
% is scaled to controls: 0 for no effect and ±100 for the full control effect; potency is read from the fitted curve at half-maximal effect.

In the assay the test system is Zika virus NS2B-NS3 protease (linked construct). Briefly: Primary screen NINDS Rhodamine qHTS for Zika virus inhibitors (AID 1347160). Also: nearly all actives have a fitted effect of over 55% in size. To be noted: purified NS2B-NS3 protease, Rhodamine110 substrate fluorescence; series mostly up to 57.1 µM; activity change, negative = inhibition: at the top concentration. The text has this:
Avindra Nath, Ph.D., National Institute of Neurological Disorders and Stroke (NINDS), Bethesda, MD
Radhakrishnan Padmanabhan, Ph.D., Georgetown University (GU), Washington D.C.
Zika Virus causes congenital defects, including microcephaly and is associated with Guillain-Barre syndrome, eningoencephalitis and myelitis in infected adult. […] Using a target-based approach, we hope to establish a screening paradigm to uncover novel, cell-active NS2B-NS3 protease (Zika Virus) specific inhibitors from NCATS' collection of small molecules using qHTS.
Four assay panel was created to identify potential Zika Virus inhibitors. Namely, (1) GU unlinked NS2B-NS3 AMC tagged protease qHTS, (2) GU unlinked NS2B-NS3 Rhodamine tagged protease qHTS, (3) NINDS linked NS2B-NS3 AMC tagged protease qHTS, (4) NINDS linked NS2B-NS3 Rhodamine tagged protease qHTS. Active compounds were re-acquired and re-screened to confirm inhibition. Inhibitors were further screened against various confirmatory and counterscreens in dose response format.
Early Translation Branch (ETB)
National Center for Advancing Translational Sciences (NCATS), Rockville, MD
National Institute of Health (NIH), Bethesda, Maryland
For the linked assay, Nath lab (NINDS) provided the purified linked NS2B-NS3 protease which is consists of hydrophilic domain of NS2B linked to the NS3 protease domain by a flexible (-[…]-) linker. Control compound aprotinin is obtained from Thermo Scientific (#78432; Waltham, Massachusetts). Rhodamine110 substrate ([N-Cbz]-Nle-Lys-Arg-Arg-Rhod110-Arg-Arg-Lys-Nle-[N-Cbz]) was purchased from either Genscript or Bachem.
1536-well Protease (Rhodamine110 Substrate) Assay:
Briefly, 3 microL of enzyme (25 nM final concentration), in assay buffer (10 mM Tris-HCl pH 8.0 with 0.01% Tween 20) were dispensed into a 1,536-well solid-bottom black plate (Greiner Bio One, Monroe, NC). Twenty-three nL of compounds (final concentration range 7.28 nM to 114 microM) or control Aprotinin (final concentration range 3.47 nM to 114 microM) were transferred via Wako Pin-tool (Wako Automation, Richmond, VA). Samples were incubated (room temperature, protected from light) for 15 minutes followed by a 1 microL Rhodamine110 substrate addition (1.5 microM final concentration). Plates were then immediately read on a ViewLux High-throughput CCD imager (PerkinElmer, Waltham, MA) equipped with FITC fluorescence optics (480(20) nm excitation, 540(25) nm emission), then incubated (room temperature, protected from light) for 15 minutes (~15% conversion). The change in fluorescence intensity over the 15-minute reaction period was normalized against no-inhibitor and no-enzyme controls and the resulting percent inhibition data were fitted to a 4-parameter Hill equation. Aprotinin was used as intraplate control.
(qHTS replaces the single test concentration by a dilution series.)
Consider `COc1cc(O)c2c3c(c(O)cc(C)c13)C(=O)OC2`, for which the Potency was 22 µM (active).

In the case of `CNc1cc(OC)c(C(=O)N[C@@H]2CCN(Cc3ccccc3)[C@@H]2C)cc1Cl`, the “activity change, negative = inhibition” value is 9.08%.

As for `CN([C@H]1c2cc(OCCCC(F)(F)F)ccc2OC(C)(C)[C@@H]1O)S(C)(=O)=O`, the “activity change, negative = inhibition” value is 20.9%.

`Fc1ccc(C2CCNC[C@H]2COc2ccc3c(c2)OCO3)cc1` (stereo not given in full): the “activity change, negative = inhibition” value is 161%.

As for `COc1ccc(NC(=O)N2CCc3c2ccc2ccccc32)cc1N1CCN(C)CC1`, the “activity change, negative = inhibition” value was 141%.

Regarding `C=C1[C@@H](C2=CC(=O)OC2)CC[C@@]2(O)[C@@H]1CC1[C@H]2CC[C@@H]2C[C@@H](O[C@H]3O[C@@H](C)[C@@H](O[C@@H]4O[C@H](CO[C@@H]5O[C@H](CO)[C@@H](O)[C@H](O)[C@H]5O)[C@@H](O)[C@H](O)[C@H]4O)[C@H](OC)[C@H]3O)CC[C@]12C` (stereo not given in full), the “activity change, negative = inhibition” value was -21.7% [at 15.1 µM].

In the case of `CC1=CC(=O)[C@@]2(C(C)C)C[C@@H]12`, the Potency was 3.16 µM (active).

Consider `COc1ccc2c(c1)C[C@H](C(=O)Nc1ccc(-c3cn[nH]c3)cc1OCCN(C)C)CO2`, for which the “activity change, negative = inhibition” value was 24.9%.

Take `O=C(Nc1ncc(SCCN2CCCC2)s1)C1(c2ccc(S(=O)(=O)C3CC3)cc2)CC1C1CCCCC1` (stereo not given): the “activity change, negative = inhibition” value is 141%.

For the molecule `O=Cc1ccc2n1C[C@@]1(C[C@H](O)[C@H](O)CO1)OC2`, the “activity change, negative = inhibition” value was 9.89% [at 112 µM].

With `CC1=CC2=C[C@H](C)C[C@@]23OC(=C(C)C3=O)CC(C)(C)/C=C/C1=O`, the Potency is 55.3 µM (active).

For `COC1C(O)C(OC(N)=O)C(Oc2ccc3c(O)c(NC(=O)c4ccc(O)c(CC=C(C)C)c4)c(=O)oc3c2C)OC1(C)C` (stereo not given), the Potency is 44 µM (active).

On to `COc1ccc(-c2c(C)c(C(=O)NN3CCCCC3)nn2-c2ccc(Cl)cc2Cl)cc1`, for which the “activity change, negative = inhibition” value is 24.7%.

With `CN(C)CCCCCCNC(=O)c1cccc(-c2cc(O)c3ncccc3c2)c1`, the “activity change, negative = inhibition” value is 109%.

In the case of `C=C1C[C@@]23C=CC(=O)[C@@](C)(CCCC(C)C(=O)O)[C@@H]2C[C@@H]1CC3` (stereo not given in full), the Potency is 44 µM (active).

As to `N#CCC(C1CCCC1)n1cc(-c2ncnc3[nH]ccc23)cn1` (stereo not given), the “activity change, negative = inhibition” value was 12.5%.

Take `CCOC(=O)CCC(=O)O[C@H]1[C@H](O[C@@H]2[C@@H](C)[C@H](O[C@H]3C[C@@](C)(OC)[C@@H](O)[C@H](C)O3)[C@@H](C)C(=O)O[C@H](CC)[C@@](C)(O)[C@H](O)[C@@H](C)C(=O)[C@H](C)CC2(C)O)O[C@H](C)C[C@@H]1N(C)C` (stereo not given in full): the “activity change, negative = inhibition” value was 20.5%.

Consider `Oc1ccc(C2c3c(O)cc(O)cc3[C@@H]3C(c4ccc(O)cc4)c4c(O)cc(O)cc4[C@H]23)cc1` (stereo not given in full), for which the Potency was 34.9 µM (active).

As for `O=C(O)CC1OCc2c(O)cccc21` (stereo not given), the “activity change, negative = inhibition” value was 12.4% [at 112 µM].

For `O=C(/C=C/n1cnc(-c2cc(C(F)(F)F)cc(C(F)(F)F)c2)n1)NNc1cnccn1`, the “activity change, negative = inhibition” value is 14.6%.

With `O=Cc1ccc2n1C[C@@]1(OC2)O[C@H](CO)[C@@H](O)[C@@H]1O`, the “activity change, negative = inhibition” value was 19.6% [at 112 µM].

As to `CC(=O)O[C@H]1CC[C@@]2(C)C(CC[C@]3(C)C2CC=C2C4CC(C)(C)CC[C@]4(C)CC[C@]23C)C1(C)C` (stereo not given in full), the “activity change, negative = inhibition” value is -30.9% [at 112 µM].

Turning to `COc1c(O)cc2oc(-c3ccccc3)cc(=O)c2c1O`, the Potency was 44 µM (active).

With `c1ccc(-c2cnc(Nc3ccc(OCCN4CCCC4)cc3)s2)cc1`, the “activity change, negative = inhibition” value was 212%.

For `COc1ccccc1-c1c[nH]c2ncc(-c3cncc(C(=O)N(C)C)c3)cc12`, the “activity change, negative = inhibition” value was 12.2%.

`Oc1ccc(/C=C2/c3cc(O)cc(O)c3C(c3ccc(O)cc3)[C@H]2c2cc(O)cc(O)c2)cc1` (stereo not given in full): the Potency is 27.7 µM (active).

As to `C=C1C(=O)O[C@@H]2C[C@@H](C)[C@]34C[C@]5(C(=O)O[C@H]6CC(C)=C([C@H](C)CCCO)[C@H](OC(=O)C(C)CC)[C@H]65)[C@@H](C(C)=C3C[C@@H]12)[C@H]4OC(C)=O` (stereo not given in full), the “outcome” value is “inactive [at 15.1 µM]”.

As for `C[C@@]12C[C@@H](C[C@H]3C(=O)O[C@@H](c4ccoc4)[C@H](OC(=O)c4ccccc4)[C@@H]31)OC2=O`, the “activity change, negative = inhibition” value is -20.4% [at 112 µM].

`C=C1C[C@@]23C=CC(=O)[C@@](C)(CCC(=O)Nc4c(O)ccc(C(=O)O)c4O)C2C[C@@H]1CC3` (stereo not given in full): the Potency was 27.7 µM (active).

`CO[C@H]1/C=C/CC[C@@H](S[C@@H]2O[C@H](CO)[C@@H](O)[C@H](O)[C@H]2O)CC(=O)O[C@@H](/C(C)=C/[C@H](C)C(=O)CCCC2CC(=O)NC(=O)C2)[C@@H](C)[C@@H]1O`: the “activity change, negative = inhibition” value is -19.8% [at 112 µM].

Consider `CN(C)CC(=O)Nc1ccc2[nH]c(=O)c3ccccc3c2c1`, for which the “activity change, negative = inhibition” value is -3.86%.

For `Cc1ccc2c(Nc3ccc(Cl)cc3)nccc2c1Nc1ncccc1-c1ncnc2nc[nH]c12`, the “activity change, negative = inhibition” value was 0.0856%.

For the molecule `O=C1CC(c2cc(O)cc(O)c2)Oc2cc(O)ccc21` (stereo not given), the Potency was 34.9 µM (active).

Take `C=C(NC(=O)c1csc(-c2nc3c(cc2O)-c2nc(cs2)C(=O)NC(C(C)O)C(=O)N/C(=C(\C)O)c2nc(cs2)C(=O)NC2c4nc(cs4)C(=O)NC(COC(=O)c4c5c6c(cccc6n4O)COC(=O)[C@@H](OC4C[C@](C)(O)[C@H](N(C)C)[C@H](C)O4)C2OC5)c2nc-3cs2)n1)C(N)=O` (stereo not given in full): the Potency is 4.4 µM (active).

Take `C=C1/C(=C/C=C2\CCC[C@]3(C)[C@@H]([C@H](C)/C=C/C(=O)C4CC4)CC[C@@H]23)C[C@@H](O)C[C@@H]1O`: the “activity change, negative = inhibition” value is -9.6%.

`COc1ccc([C@@H]2c3cc(OC)c(OC)cc3C(=O)[C@H](C)C2C)cc1OC` (stereo not given in full): the “activity change, negative = inhibition” value is -28% [at 33.1 µM].

Turning to `O=C(O)CC1OC(=O)c2c(O)cccc21` (stereo not given), the “activity change, negative = inhibition” value is -19.4% [at 112 µM].

As to `CN1CC[C@]2(c3cccc4c3N[C@@H]3N(C)CC[C@]43[C@@]34CCN(C)[C@@H]3Nc3c([C@]56CCN(C)[C@H]5Nc5ccccc56)cccc34)c3ccccc3N[C@H]12`, the “activity change, negative = inhibition” value is 124% [at 112 µM].

`CC(CCC1(O)OC2CC3C4CC=C5CC(O[C@@H]6O[C@H](CO)[C@@H](O[C@@H]7O[C@H](CO)[C@@H](O)[C@H](O)[C@H]7O)[C@H](O)[C@H]6O[C@@H]6O[C@@H](C)[C@H](O)[C@@H](O)[C@H]6O)CCC5(C)C4CCC3(C)C2C1C)CO[C@@H]1O[C@H](CO)[C@@H](O)[C@H](O)[C@H]1O` (stereo not given in full): the “activity change, negative = inhibition” value is 19.9% [at 15.1 µM].

With `CCOP(=O)(Cc1ccc(C(=O)Nc2ccc(Br)cc2C#N)cc1)OCC`, the “outcome” value is “inactive [at 33.1 µM]”.
